Where “and” joins values, the source holds several entries; their conditions need not be identical. Identical values can stand only once. Screen size: about 16,000 compounds; about 4,000 (25%) were called active. About 26% were inconclusive and are not listed. Calls come from the whole dose curve; as a rule, active = well fitted curve in the direction sought with a large enough effect; inconclusive = small, poorly fitted or top-dose-only effect, or effect the other way; inactive = no such curve, though single readings can be large or run the other way. The list is a sample of the results.
% is set by controls: 0 for no effect and ±100 for the full control effect.

In this assay the target is Cytochrome P450 2C9 (Homo sapiens) (UniProt P11712). Put plainly: Cytochrome panel assay with activity outcomes. Conditions: recombinant CYP, pro-luciferin dealkylation, luminescence, p450-cyp2c9; series mostly up to 57.1 µM.
Sequence of Cytochrome P450 2C9 (Homo sapiens) (P11712 whole entry, looked up): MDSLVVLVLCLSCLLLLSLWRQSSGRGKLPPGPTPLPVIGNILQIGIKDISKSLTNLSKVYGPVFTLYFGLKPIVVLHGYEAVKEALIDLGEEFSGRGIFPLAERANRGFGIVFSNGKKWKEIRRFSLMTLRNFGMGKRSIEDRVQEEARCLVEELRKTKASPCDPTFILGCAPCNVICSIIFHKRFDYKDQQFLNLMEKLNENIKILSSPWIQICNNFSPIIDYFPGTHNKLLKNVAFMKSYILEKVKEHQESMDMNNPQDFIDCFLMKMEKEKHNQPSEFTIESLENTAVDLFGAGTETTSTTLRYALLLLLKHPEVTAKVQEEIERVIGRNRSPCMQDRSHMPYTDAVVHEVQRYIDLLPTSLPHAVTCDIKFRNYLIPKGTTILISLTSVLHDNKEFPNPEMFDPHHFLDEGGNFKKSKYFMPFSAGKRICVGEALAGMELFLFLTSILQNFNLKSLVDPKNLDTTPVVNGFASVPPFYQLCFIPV
As a reminder, the AC50 is the midpoint of the concentration-response curve, whichever way the signal moves. For `CNC(=S)Nc1ccc2nc(C)c(C)nc2c1`, the AC50 entry was “inactive”.
As to `Cc1nn2c3c(cnc2c1-c1ccccc1)C(=O)CC(c1ccccc1)C3` (stereo not drawn), the AC50 was 10 µM (active).
Same read-out and setting: for `Cc1cc(C)c(C#N)c(Oc2ccc(F)cc2)n1` the value was “inactive”; for `O=C1Nc2ccc(F)cc2C12Nc1ccccc1-c1nnc(SCc3ccccc3F)nc1O2` (stereo not drawn), 2 µM (active).
As to `CC[N+](CC)(CC(=O)Nc1c(C)cccc1C)Cc1ccccc1`, the activity, negative = inhibition was -17.2% [at 25.6 µM] (inactive).
Regarding `OC1CC2CC[C@H](C1)N2CCCN1c2ccccc2Sc2ccc(Cl)cc21` (stereo partly drawn), the activity, negative = inhibition was 8.65% [at 11.4 µM] (inactive).
As for `CN(C)Cc1ccccc1-c1cncnc1NCc1cccnc1`, the activity, negative = inhibition is 11.6% [at 2.29 µM] (inactive).
In the case of `COc1ccccc1Cn1nnc2c(=O)[nH]c(C3CCN(C(=O)c4ccc(C)cc4)CC3)nc21`, the AC50 was 5.62 µM (active).
For `c1csc(CNc2ncnc3ccc(-c4ccoc4)cc23)c1`, the activity, negative = inhibition was 0.0121% [at 2.29 µM] (inactive).
For the compound `O=C(CCCCC(=O)Nc1c(I)cc(I)c(C(=O)O)c1I)Nc1c(I)cc(I)c(C(=O)O)c1I`, the activity, negative = inhibition was -4.35% [at 25.6 µM] (inactive).
Turning to `CC[C@@]1([N+](=O)[O-])C[C@H]2C=C[C@@H]1C2`, the activity, negative = inhibition is -0.495% [at 11.4 µM] (inactive).
As for `O=C(O)[C@@H]1[C@@H](C(=O)NCc2ccccn2)[C@@H]2C=C[C@@H]1O2`, the activity, negative = inhibition is 1.33% [at 11.4 µM] (inactive).
For the compound `NC(=S)N/N=C/c1ccccc1OCc1cccc(Cl)c1`, the AC50 is 1.58 µM (active).
Same read-out and setting: for `O=[N+]([O-])c1ccc2c(N=Nc3ccc4ccccc4c3O)c(O)cc(S(=O)(=O)O)c2c1` the value was 3.16 µM (active).
Still for that read-out and setting: for `OCCN1CCN(CCC=C2c3ccccc3Sc3ccc(Cl)cc32)CC1` the value was “inactive”; for `COc1ccccc1NC(=O)Cn1cncc1-c1ccc([N+](=O)[O-])cc1`, “inactive”.
Same read-out and setting: with `O=C(c1cccc(F)c1)N1CCC2(CCCN(Cc3cc(C(F)(F)F)cc(C(F)(F)F)c3)C2)CC1` the entry was “inactive”; with `COC(=O)c1sccc1NC(=O)CSc1ccccc1NS(=O)(=O)c1ccc(Cl)cc1`, 1.78 µM (active).
Take `COc1ccccc1-c1nc(NCc2cnc(C)cn2)c2ccccc2n1`: the activity, negative = inhibition was 16.4% [at 2.29 µM] (inactive).
For the compound `COCCNC(=O)c1ccc2c(c1)nc(C)n2-c1cc(OC)c(OC)c(OC)c1`, the AC50 result is “inactive”.
On the same count and under the same terms, for `O=C(Nc1c(C(=O)N2CCOCC2)cnn1-c1ccccc1)c1ccco1` the value was “inactive”; for `O=c1sc2ccccc2n1CCCOc1ccccc1`, 12.6 µM (active).
Turning to `CC(=O)[C@@H]1[C@@H]2C(=O)N(C3CCCCC3)C(=O)[C@@H]2C2c3ccccc3C=CN21` (stereo partly drawn), the AC50 was 15.8 µM (active).
As for `CCn1c2ccccc2c2cc(N=C3SC(CC(=O)Nc4ccccc4OC)C(=O)N3C)ccc21` (stereo not drawn), the AC50 is 0.891 µM (active).
As to `O=C(Nc1cccc(F)c1)N1CC2(CCN(C(=O)c3csnn3)CC2)C1`, the AC50 result was “inactive”.
Same read-out and setting: with `O=C(c1ccc(Cl)c(Cl)c1)c1cc(-c2ccccn2)c(N2CCOCC2)s1` the figure was 5.01 µM (active).
For the compound `COc1cccc(-c2nccc(NCc3ccccc3)n2)c1`, the activity, negative = inhibition is -19.2% [at 2.29 µM] (inactive).
For the compound `C/C(CCN1CCCCc2nc(C)c(C)cc21)=N\O[C@@H](C)c1cc(-c2c(C)cc(C)cc2C)no1`, the AC50 is 2.51 µM (active).
In the case of `CN1CCc2c(c3ccccc3n2C)C1`, the AC50 entry is “inactive”.
For `Cc1cnc(CNc2nc(-c3ccccc3Cl)nc3ccccc23)cn1`, the activity, negative = inhibition is 7.89% [at 2.29 µM] (inactive).
`CO[C@H]1COC(=O)[C@@H](C)COC(=O)[C@@H](Cc2ccccc2)NC(=O)C/C=C\[C@H]1C`: the activity, negative = inhibition is 5.22% [at 11.4 µM] (inactive).
For the compound `N[C@@H](CSCc1ccc(I)cc1)C(=O)O`, the activity, negative = inhibition was 12.7% [at 11.4 µM] (inactive).
As for `CCN(C(=O)COc1cc(=O)n(C)c2ccccc12)c1cccc(Cl)c1`, the concentration at half-maximal activity (AC50) was 7.94 µM (active).
Same read-out and setting: for `COc1cc(OC)cc(C(=O)NC(=S)NCCc2ccccc2)c1` the value was 2.82 µM (active); for `O=c1c(-c2ccc(F)cc2)nc2cnc(N3CCOCC3)nc2n1Cc1cccs1`, “inactive”; for `CCn1c(SCc2ccc(C)cc2)nnc1-c1nn(-c2ccccc2)ccc1=O`, “inactive”.
Turning to `CC(=O)OC[C@@H]1O[C@H](C/C=N\O[C@@H](C)CN2CCCCc3nc(C)c(C)cc32)C=C[C@@H]1OC(C)=O`, the activity, negative = inhibition was 10.2% [at 11.4 µM] (inactive).
For `O=C(CSc1ccc(C(F)(F)F)cc1[N+](=O)[O-])Nc1ccccc1`, the AC50 result is “inactive”.
`O=C1O[C@H](CN2CCOCC2)CN1/N=C\c1ccc([N+](=O)[O-])o1`: the AC50 result was “inactive”.
Turning to `COc1ccc(C(=O)NN)cc1COc1ccc(Br)cc1`, the concentration at half-maximal activity (AC50) is 8.91 µM (active).
Same read-out and setting: for `O=Nc1c(O)n(Cc2ccc(Cl)c(Cl)c2)c2ccccc12` the value was 5.62 µM (active).
On to `COC(=O)[C@@]1(Cc2ccc(F)cc2)[C@@H]2[C@@H](CC(=O)[C@H]2CC(=O)C(=O)N(C)C)CN1C(=O)c1ccccc1`, for which the AC50 is 20 µM (active).
As for `C1CCc2nnnn2CC1`, the AC50 entry was “inactive”.
Still for that read-out and setting: with `C[N+]1(C)CCC(=C(c2ccccc2)c2ccccc2)CC1` the entry was “inactive”; with `FC(F)(F)c1nc2nc(Cl)c(Cl)nc2n1CCCN1CCOCC1`, 2.51 µM (active); with `CN(C)CCC=C1c2ccccc2CCc2ccccc21`, “inactive”.
Same read-out and setting: for `O=C(Cc1ccccc1)NC(NC(=S)Nc1cc(Cl)ccc1Cl)C(Cl)(Cl)Cl` (stereo not drawn) the value was 0.562 µM (active); for `CCN1C(=O)c2cccc3c(NC(=O)c4cccc(N5C(=O)CCC5=O)c4)ccc1c23`, “inactive”; for `Cc1ccc2cc(C)c3nnc(SCC(=O)NCc4ccco4)n3c2c1`, 15.8 µM (active).
Regarding `CCCS(=O)(=O)N1CCCC(C(=O)NCCCOC(C)C)C1` (stereo not drawn), the AC50 result is “inactive”.
For `CCN1C(=O)[C@H]2[C@H]3[C@H](O)[C@H](O)C/C(=N/OC[C@@H](O)COCc4ccco4)[C@@H]3CC[C@@H]2C1=O`, the activity, negative = inhibition was 21.5% [at 11.4 µM] (inactive) and 18.6% [at 11.4 µM] (inactive).
As for `COc1ccc(O[C@H]2C=C[C@@H](c3ccccc3)O[C@H]2CO/N=C(/C)CCC(=O)OC[C@@H]2O[C@H](C#Cc3ccccc3)C=C[C@@H]2Oc2ccc(C)cc2)cc1`, the activity, negative = inhibition was -16.6% [at 11.4 µM] (inactive).
In the case of `COc1ccccc1CNc1ncncc1-c1cccc(C#N)c1`, the activity, negative = inhibition was -22.7% [at 2.29 µM] (inactive).

Values taken from PubChem BioAssay AID1851 (National Center for Advancing Translational Sciences (NCATS), 2009).
